Measured values as given in PubChem BioAssay (Tox21).
Several values for one entry are separate records, joined by “and”; a condition that tells them apart may be missing. Identical values can stand only once. Records with an inconclusive call do not appear. Activity calls are given as the source filed them. The call rests on the fitted dose curve; in most records, active means well fitted curve in the direction sought with a large enough effect in the repeat runs; inconclusive means weak or mixed curves; inactive means no such curve, though single readings can be large; an effect the other way counts as inactive or inconclusive.

Columns and labels:
[1] = Caspase-3/7 induction in HepG2 cells by small molecules, qHTS assay (AID 1346978); further: nearly all actives have a fitted effect of over 15% in size
Method in brief: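 Wild-type HepG2 cells (2,000/well) were settled 5 h at 37 C, 5% CO2, then exposed to compounds in DMSO for 17 h. Caspase-3/7 activity was read by luminescence 30 min after adding Caspase-Glo 3/7 reagent at room temperature.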

[2] = Caspase-3/7 induction in CHO-K1 cells by small molecules, qHTS cell viability counter screen (AID 1346979); further: nearly all actives have a fitted effect of over 35% in size; further: potency means the concentration at half of the fitted maximal effect
Method in brief: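 Following a 5hr settling period, CHO-K1 cells at 1,500 per well received DMSO-dissolved compounds. Cell viability was quantified 16hr later by CellTiter-Fluor fluorescence, measured after 1hr with reagent at 37C.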

[3] = Caspase-3/7 induction in CHO-K1 cells by small molecules, qHTS assay (AID 1346980); further: nearly all actives have a fitted effect of over 15% in size; further: potency means the concentration at half of the fitted maximal effect
Method in brief: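 Wild-type cells were seeded at 1,500 per well and settled 5 hr at 37 C, 5% CO2, then exposed to DMSO-dissolved compounds for 17 hr. Caspase-Glo 3/7 reagent was added, and luminescence was read after 30min at room temperature.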

[4] = Caspase-3/7 induction in HepG2 cells by small molecules, qHTS cell viability counter screen (AID 1346981); further: nearly all actives have a fitted effect of over 30% in size; further: potency means the concentration at half of the fitted maximal effect; on activity change, negative = cytotoxicity: series mostly up to about 92 µM
Method in brief: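 Viability determined by CellTiter-Fluor fluorescence in HepG2 wells also used for the luminescent Caspase-Glo 3/7 read. Compounds were present for 16 hr at 37 C, 5% CO2 before reagent addition.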

[5] = target: Nuclear receptor subfamily 1 group I member 2 (Homo sapiens) (UniProt O75469); assay: Human pregnane X receptor (PXR) small molecule agonists, qHTS assay (AID 1346982); further: nearly all actives have a fitted effect of over 35% in size; further: potency means the concentration at half of the fitted maximal effect
Method in brief: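 Compound-induced hPXR transactivation of a CYP3A4 luciferase reporter was scored in HepG2 PXR-Luc cells over 24 hr at 37 C, 5% CO2, by luminescence.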

[6] = target: Cytochrome P450 2D6 (Homo sapiens) (UniProt P10635); assay: Cytochrome P450 Family 2 Subfamily D Member 6 (CYP2D6) small molecule antagonists: luciferase reporter qHTS assay (AID 1671196); further: nearly all actives have a fitted effect of over 50% in size; further: potency means the concentration at half of the fitted maximal effect; on activity change, negative = inhibition: series mostly up to about 120 µM
Method in brief: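 Each well received CYP2D6 with its proluciferin substrate and chemical, sat 10 min, then got NADPH regeneration solution for 1 h at room temperature. Luminescence in RLU served as the activity measure.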

[7] = target: Nuclear receptor subfamily 1 group I member 2 (Rattus norvegicus) (UniProt Q9R1A7); assay: Rat pregnane X receptor (rPXR) activation by small molecules, qHTS assay (AID 1346983); settings: rPXR luciferase reporter cells, One-Glo luminescence, 24 h; max activation: active compounds read high; further: nearly all actives have a fitted effect of over 20% in size
Method in brief: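 Cell-based rPXR luciferase reporter assay, 2,000 cells per well, rested 5hr at 37 C before compound addition in DMSO, then 24 hr at 37 C. One-Glo reagent was added and luminescence read after 30 min at room temperature.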

[8] = target: Nuclear receptor subfamily 1 group I member 2 (Homo sapiens) (UniProt O75469); assay: CYP3A4 induction through human pregnane X receptor (PXR) by small molecules, qHTS assay (AID 1346984); further: nearly all actives have a fitted effect of over 40% in size
Method in brief: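 Readings come from a luciferase reporter: DPX-2 cells, which are HepG2 cotransfected with PXR and a CYP3A4-promoter construct, were exposed to test compounds for 24 h at 37C before One-Glo detection.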

[9] = target: Cytochrome P450 2C19 (Homo sapiens) (UniProt P33261); assay: Cytochrome P450 Family 2 Subfamily C Member 19 (CYP2C19) small molecule antagonists: luciferase reporter qHTS assay (AID 1671197); further: nearly all actives have a fitted effect of over 65% in size; further: potency means the concentration at half of the fitted maximal effect; on activity change, negative = inhibition: series mostly up to about 120 µM
Method in brief: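 First, compounds are pinned into enzyme-substrate mix and held 10 min at room temperature. Second, NADPH regeneration solution is added and plates incubate 1 h at 37C. Third, detection reagent is added and luminescence read after 20 min.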

[10] = target: Cytochrome P450 2C9 (Homo sapiens) (UniProt P11712); assay: Cytochrome P450 Family 2 Subfamily C Member 9 (CYP2C9) small molecule antagonists: luciferase reporter qHTS assay (AID 1671198); further: nearly all actives have a fitted effect of over 50% in size; further: potency means the concentration at half of the fitted maximal effect; on activity change, negative = inhibition: series mostly up to about 120 µM
Method in brief: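 CYP2C9 activity was measured with a P450-Glo proluciferin substrate. Enzyme–substrate mix was held with compound for 10 min at room temperature, then NADPH regeneration solution was added for 1 h at 37C. Luciferin product was read as luminescence.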
On the % scale 0 is the no-effect control and ±100 the full control effect.

Sequence of Cytochrome P450 2C9 (Homo sapiens) (P11712 whole entry, looked up): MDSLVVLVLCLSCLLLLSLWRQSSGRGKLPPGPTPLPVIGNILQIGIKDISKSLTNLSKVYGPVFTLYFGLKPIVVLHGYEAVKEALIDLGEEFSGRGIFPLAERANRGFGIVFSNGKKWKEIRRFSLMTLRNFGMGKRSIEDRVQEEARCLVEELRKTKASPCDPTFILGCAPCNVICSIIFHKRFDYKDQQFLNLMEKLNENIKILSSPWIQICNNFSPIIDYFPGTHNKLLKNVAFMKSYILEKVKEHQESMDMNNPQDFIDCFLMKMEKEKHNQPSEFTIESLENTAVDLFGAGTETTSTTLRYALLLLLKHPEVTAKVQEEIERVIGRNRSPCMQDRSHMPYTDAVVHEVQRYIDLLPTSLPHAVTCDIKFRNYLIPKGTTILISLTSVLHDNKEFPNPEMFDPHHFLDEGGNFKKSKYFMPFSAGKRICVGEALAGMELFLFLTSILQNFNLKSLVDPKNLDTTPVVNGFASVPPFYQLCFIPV
Sequence of Cytochrome P450 2C19 (Homo sapiens) (P33261 whole entry, looked up): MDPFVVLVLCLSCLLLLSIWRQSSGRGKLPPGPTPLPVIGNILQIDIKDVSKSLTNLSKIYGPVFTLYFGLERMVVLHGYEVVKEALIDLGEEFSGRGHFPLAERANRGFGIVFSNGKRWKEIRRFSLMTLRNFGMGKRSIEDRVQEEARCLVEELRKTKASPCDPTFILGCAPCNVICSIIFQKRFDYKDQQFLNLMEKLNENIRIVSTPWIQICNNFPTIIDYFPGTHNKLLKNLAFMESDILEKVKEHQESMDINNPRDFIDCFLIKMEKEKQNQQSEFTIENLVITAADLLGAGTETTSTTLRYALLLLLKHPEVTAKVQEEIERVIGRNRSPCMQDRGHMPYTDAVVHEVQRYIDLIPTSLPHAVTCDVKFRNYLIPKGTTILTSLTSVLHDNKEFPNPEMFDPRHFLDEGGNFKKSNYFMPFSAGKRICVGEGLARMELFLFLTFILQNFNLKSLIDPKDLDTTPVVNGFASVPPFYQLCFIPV
Sequence of Cytochrome P450 2D6 (Homo sapiens) (P10635 whole entry, looked up): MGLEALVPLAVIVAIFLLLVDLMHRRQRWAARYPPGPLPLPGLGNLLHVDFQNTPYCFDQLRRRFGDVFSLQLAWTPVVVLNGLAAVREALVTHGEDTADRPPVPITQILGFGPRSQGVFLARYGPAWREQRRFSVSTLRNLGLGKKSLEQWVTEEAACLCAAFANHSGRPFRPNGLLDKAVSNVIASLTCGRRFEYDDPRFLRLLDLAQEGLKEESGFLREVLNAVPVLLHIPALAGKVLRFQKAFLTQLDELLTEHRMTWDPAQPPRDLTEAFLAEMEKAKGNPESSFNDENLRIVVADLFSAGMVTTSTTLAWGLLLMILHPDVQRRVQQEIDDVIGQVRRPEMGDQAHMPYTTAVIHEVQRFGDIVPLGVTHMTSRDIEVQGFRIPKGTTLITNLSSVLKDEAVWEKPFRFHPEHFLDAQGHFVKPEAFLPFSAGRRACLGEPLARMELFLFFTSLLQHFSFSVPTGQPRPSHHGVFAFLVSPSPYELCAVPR
Sequence of Nuclear receptor subfamily 1 group I member 2 (Homo sapiens) (O75469 whole entry, looked up): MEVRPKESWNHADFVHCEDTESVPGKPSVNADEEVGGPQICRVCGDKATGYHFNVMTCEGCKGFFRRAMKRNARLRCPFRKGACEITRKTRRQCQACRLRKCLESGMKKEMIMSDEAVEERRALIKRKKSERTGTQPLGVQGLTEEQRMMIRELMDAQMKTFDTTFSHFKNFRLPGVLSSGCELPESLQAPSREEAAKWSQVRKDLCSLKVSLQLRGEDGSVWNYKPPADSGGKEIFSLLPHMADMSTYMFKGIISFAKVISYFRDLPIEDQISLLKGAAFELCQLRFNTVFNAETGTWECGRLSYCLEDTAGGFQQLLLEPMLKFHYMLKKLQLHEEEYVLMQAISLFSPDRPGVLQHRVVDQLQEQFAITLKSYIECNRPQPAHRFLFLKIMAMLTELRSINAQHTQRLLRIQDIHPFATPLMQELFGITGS
Sequence of Nuclear receptor subfamily 1 group I member 2 (Rattus norvegicus) (Q9R1A7 whole entry, looked up): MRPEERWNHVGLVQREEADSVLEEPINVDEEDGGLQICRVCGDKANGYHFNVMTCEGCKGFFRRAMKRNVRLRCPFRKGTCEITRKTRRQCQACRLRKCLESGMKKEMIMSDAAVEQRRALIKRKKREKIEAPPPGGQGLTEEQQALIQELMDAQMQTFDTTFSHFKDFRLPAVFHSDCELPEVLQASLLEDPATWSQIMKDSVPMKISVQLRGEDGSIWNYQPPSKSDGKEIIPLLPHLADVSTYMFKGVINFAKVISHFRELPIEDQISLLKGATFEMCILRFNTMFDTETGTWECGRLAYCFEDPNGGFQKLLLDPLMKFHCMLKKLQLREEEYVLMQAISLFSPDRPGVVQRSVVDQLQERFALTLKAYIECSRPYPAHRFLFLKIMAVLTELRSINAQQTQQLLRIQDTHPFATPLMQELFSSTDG

C=CC(=C)CC/C=C(\C)CCC=C(C)C
inactive: caspase activation [1] 0.847% [at 19 µM] | activity change, negative = cytotoxicity [2] -0.798% [at 19 µM] | caspase-3/7 activation [3] 0.541% [at 19 µM] | activity change, negative = cytotoxicity [4] -2.86% [at 19 µM] | activation [5] 8.17% [at 19 µM] | activity change, negative = inhibition [6] -7.39% [at 23.6 µM]

CCOCN(C(=O)CS(=O)(=O)O)c1c(C)cccc1CC
inactive: Potency [1] | Potency [2] | Potency [3] | Potency [4] | Potency [5] | Potency [6]

Clc1ccc(C(Cn2ccnc2)OCc2c(Cl)cccc2Cl)c(Cl)c1 (centres undefined)
inactive: Potency [1] | Potency [3]
active: Potency [2] 21.1 µM

C=CC(=C)CCC=C(C)C
inactive: Potency [1] | Potency [2] | Potency [3] | Potency [4] | Potency [5] | Potency [6]

C=CCCCCCCC=C
inactive: Potency [1] | Potency [2] | Potency [3] | Potency [4]

N[C@@H](CSSC[C@H](N)C(=O)O)C(=O)O
inactive: caspase activation [1] 0.0664% [at 0.349 µM] | activity change, negative = cytotoxicity [2] -1.36% [at 0.349 µM] | caspase-3/7 activation [3] 0.0732% [at 0.349 µM] | activity change, negative = cytotoxicity [4] 6.72% [at 0.349 µM] | activation [5] -0.742% [at 0.349 µM] | max activation [7] -1.39% | Potency [8] | activity change, negative = inhibition [6] -4.15% [at 0.435 µM] | activity change, negative = inhibition [9] -14.3% [at 0.435 µM] | activity change, negative = inhibition [10] 1.25% [at 0.435 µM]

CC(C)N=C(N)/N=C(\N)Nc1ccc(Cl)cc1
inactive: Potency [1] | Potency [3] | Potency [4] | Potency [5] | max activation [7] -16.8% | Potency [8]
active: Potency [2] 11.9 µM | Potency [6] 5.49 µM | Potency [9] 15.5 µM

OCCCc1cccnc1
inactive: Potency [1] | Potency [2] | Potency [3] | Potency [4] | Potency [5] | Potency [6] | Potency [9] | Potency [10]

CCc1cccc(CC)c1NC(=O)C(=O)O
inactive: Potency [1] | Potency [2] | Potency [3] | Potency [4] | Potency [5] | Potency [6] | Potency [9] | Potency [10]

C/C=C/c1ccc(OC)c(OC)c1
inactive: Potency [1] | Potency [2] | Potency [3] | Potency [4] | Potency [5] | Potency [6]
active: Potency [9] 71 µM | Potency [10] 35.6 µM

COc1nccnc1CC(C)C
inactive: Potency [1] | Potency [2] | Potency [3] | Potency [4] | Potency [5] | Potency [6] | Potency [9] | Potency [10]

O=C[C@H](O)[C@H](O)[C@H](O)CO
inactive: Potency [1] | Potency [2] | Potency [3] | Potency [4] | Potency [5] | Potency [6] | Potency [9] | Potency [10]

COc1cccc(O)c1
inactive: Potency [1] | Potency [2] | Potency [3] | Potency [4] | Potency [5] | Potency [6] | Potency [9] | Potency [10]

CC(C)C(=O)OCc1ccccc1
inactive: Potency [1] | Potency [2] | Potency [3] | Potency [4] | Potency [5] | Potency [6] | Potency [9] | Potency [10]

CN1CN(C)CN(C)C1
inactive: Potency [1] | Potency [2] | Potency [3] | Potency [4] | Potency [5] | Potency [6] | Potency [9] | Potency [10]

Cc1cc(Nc2ccc(O)cc2)ccc1N
inactive: Potency [1]
active: Potency [2] 27.2 µM | Potency [3] 21.6 µM | Potency [4] 48.3 µM | Potency [5] 9.64 µM | Potency [6] 39.8 µM | Potency [9] 19.9 µM | Potency [10] 5.62 µM

Cc1cccc(C)n1
inactive: Potency [1] | Potency [2] | Potency [3] | Potency [4] | Potency [5] | Potency [6] | Potency [9] | Potency [10]

CC1=CP(=O)(c2ccccc2)CC1 (centres undefined)
inactive: Potency [1] | Potency [2] | Potency [3] | Potency [4] | Potency [5] | Potency [6] | Potency [9] | Potency [10]

Brc1ccccn1
inactive: Potency [1] | Potency [2] | Potency [3] | Potency [4] | Potency [5] | Potency [6] | Potency [9] | Potency [10]

CC1(C)C(=O)N(CO)C(=O)N1CO
inactive: Potency [1] | Potency [2] | Potency [3] | Potency [4] | Potency [5] | Potency [6] | Potency [9] | Potency [10]

c1ccc(Nc2cccc3ccccc23)cc1
active: Potency [2] 61.9 µM | Potency [5] 61.9 µM and 30.6 µM | Potency [6] 32.1 µM | Potency [9] 5.09 µM and 10 µM | Potency [10] 36.1 µM and 35.6 µM
inactive: Potency [1] | Potency [3] | Potency [4]

CCCCCCCC(OC)OC
inactive: Potency [1] | Potency [2] | Potency [3] | Potency [4] | Potency [5] | Potency [6] | Potency [9] | Potency [10]

CCC1CCCCC1
inactive: Potency [1] | Potency [2] | Potency [3] | Potency [4] | Potency [5] | Potency [6] | Potency [9] | Potency [10]

c1cc[nH]c1
inactive: Potency [1] | Potency [2] | Potency [3] | Potency [4] | Potency [5] | Potency [6] | Potency [9] | Potency [10]

C[Si](C)O[Si](C)C
inactive: Potency [1] | Potency [2] | Potency [3] | Potency [4] | Potency [5] | Potency [6] | Potency [9] | Potency [10]

Cc1ccc2ccc3cccc4ccc1c2c34
active: Potency [6] 63.2 µM | Potency [9] 28.2 µM | Potency [10] 63.2 µM
inactive: Potency [1] | Potency [2] | Potency [3] | Potency [4] | Potency [5]

CC(=O)OC1CCCCC1
inactive: Potency [1] | Potency [2] | Potency [3] | Potency [4] | Potency [5] | Potency [6] | Potency [9] | Potency [10]
